Hit rate of the full screen: of about 5,500 compounds, about 2,000 (36%) were called active. Another 18% or so got no clear call; they are omitted. Rule as the data show it: active = normalized growth mostly below about 0.91 (no sharp cut-off); inconclusive = no clear call, values can overlap the other calls; inactive = mostly above about 0.92. Some of the results follow.
Assay: chemical genetic growth profiling, strain panel (AID 1159580);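 also: tested at 20 µM; growth read once vehicle control cultures reached saturation at 30 °C; 1 = growth at the plate median or of vehicle wells; lower values mean less growth of the strain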
Conditions: growth OD

Measured: normalized growth

CC(=O)Nc1ccccc1
inactive: S. cerevisiae deletion strains, locus YJR066W, strain TOR1, stronger effect = lower value 0.911 | S. cerevisiae deletion strains, locus YJR075W, strain HOC1, stronger effect = lower value 0.99 | S. cerevisiae deletion strains, locus YKL009W, strain mrt4, stronger effect = lower value 0.97 | S. cerevisiae deletion strains, locus YKL068W, stronger effect = lower value 0.99 | S. cerevisiae deletion strains, locus YKL085W, strain MDH1 (second series), stronger effect = lower value 0.977 | S. cerevisiae deletion strains, locus YKL085W, strain MDH1, stronger effect = lower value 0.977 | S. cerevisiae deletion strains, locus YKL160W, strain elf1, stronger effect = lower value 0.985 | S. cerevisiae deletion strains, locus YKL190W, strain CNB1, stronger effect = lower value 0.973 | S. cerevisiae deletion strains, locus YKR001C, strain vps1, stronger effect = lower value 0.98 | S. cerevisiae deletion strains, locus YKR026C, strain gcn3, stronger effect = lower value 0.927 | S. cerevisiae deletion strains, locus YKR091W, strain srl3, stronger effect = lower value 0.95 | S. cerevisiae deletion strains, locus YLL001W, strain dnm1, stronger effect = lower value 0.979 | S. cerevisiae deletion strains, locus YLL026W, stronger effect = lower value 0.972 | S. cerevisiae deletion strains, locus YLL041C, strain sdh2, stronger effect = lower value 0.985 | S. cerevisiae deletion strains, locus YLR027C, strain aat2, stronger effect = lower value 0.961 | S. cerevisiae deletion strains, locus YLR039C, strain RIC1, stronger effect = lower value 0.966 | S. cerevisiae deletion strains, locus YLR058C, strain SHM2, stronger effect = lower value 0.972 | S. cerevisiae deletion strains, locus YLR102C, strain apc9, stronger effect = lower value 0.983 | S. cerevisiae deletion strains, locus YLR113W, strain HOG1, stronger effect = lower value 0.959 | S. cerevisiae deletion strains, locus YLR221C, strain rsa3, stronger effect = lower value 0.967 | S. cerevisiae deletion strains, locus YLR258W, strain gsy2, stronger effect = lower value 0.98 | S. cerevisiae deletion strains, locus YLR262C, strain YPT6 (second series), stronger effect = lower value 0.976 | S. cerevisiae deletion strains, locus YLR262C, strain YPT6, stronger effect = lower value 0.941 | S. cerevisiae deletion strains, locus YLR268W, strain sec22, stronger effect = lower value 0.99 | S. cerevisiae deletion strains, locus YLR320W, strain mms22, stronger effect = lower value 0.964 | S. cerevisiae deletion strains, locus YLR330W, strain CHS5, stronger effect = lower value 0.996 | S. cerevisiae deletion strains, locus YLR342W, strain FKS1 (second series), stronger effect = lower value 1.07 | S. cerevisiae deletion strains, locus YLR342W, strain FKS1, stronger effect = lower value 0.954 | S. cerevisiae deletion strains, locus YLR357W, strain rsc2, stronger effect = lower value 0.967 | S. cerevisiae deletion strains, locus YLR370C, strain arc18, stronger effect = lower value 0.97 | S. cerevisiae deletion strains, locus YLR371W, strain rom2, stronger effect = lower value 0.999 | S. cerevisiae deletion strains, locus YLR384C, strain iki3, stronger effect = lower value 0.986 | S. cerevisiae deletion strains, locus YLR418C, strain cdc73, stronger effect = lower value 1 | S. cerevisiae deletion strains, locus YML016C, strain PPZ1, stronger effect = lower value 0.993 | S. cerevisiae deletion strains, locus YML032C, strain rad52, stronger effect = lower value 0.992 | S. cerevisiae deletion strains, locus YML120C, strain ndi1, stronger effect = lower value 0.967 | S. cerevisiae deletion strains, locus YML124C, strain tub3, stronger effect = lower value 0.982 | S. cerevisiae deletion strains, locus YMR058W, strain fet3, stronger effect = lower value 0.976 | S. cerevisiae deletion strains, locus YMR078C, strain ctf18, stronger effect = lower value 0.982 | S. cerevisiae deletion strains, locus YMR125W, strain sto1, stronger effect = lower value 0.944 | S. cerevisiae deletion strains, locus YMR129W, stronger effect = lower value 0.984 | S. cerevisiae deletion strains, locus YMR205C, strain PFK2, stronger effect = lower value 0.969 | S. cerevisiae deletion strains, locus YMR223W, strain ubp8, stronger effect = lower value 0.985 | S. cerevisiae deletion strains, locus YMR231W, strain pep5, stronger effect = lower value 0.986 | S. cerevisiae deletion strains, locus YMR263W, strain SAP30, stronger effect = lower value 0.981 | S. cerevisiae deletion strains, locus YMR307W, strain GAS1, stronger effect = lower value 1.07 | S. cerevisiae deletion strains, locus YNL067W, strain RPL9B, stronger effect = lower value 0.964 | S. cerevisiae deletion strains, locus YNL071W, strain lat1, stronger effect = lower value 0.976 | S. cerevisiae deletion strains, locus YNL183C, strain NPR1, stronger effect = lower value 0.915 | S. cerevisiae deletion strains, locus YNL209W, strain ssb2, stronger effect = lower value 0.975 | S. cerevisiae deletion strains, locus YNL233W, strain BNI4, stronger effect = lower value 0.978 | S. cerevisiae deletion strains, locus YNL248C, strain rpa49, stronger effect = lower value 0.969 | S. cerevisiae deletion strains, locus YNL250W, strain rad50, stronger effect = lower value 0.97 | S. cerevisiae deletion strains, locus YNL271C, strain bni1, stronger effect = lower value 0.995 | S. cerevisiae deletion strains, locus YNL298W, strain CLA4, stronger effect = lower value 0.986 | S. cerevisiae deletion strains, locus YNL307C, strain MCK1, stronger effect = lower value 0.987 | S. cerevisiae deletion strains, locus YNL322C, strain KRE1 (second series), stronger effect = lower value 0.942 | S. cerevisiae deletion strains, locus YNR049C, strain mso1, stronger effect = lower value 0.952 | S. cerevisiae deletion strains, locus YNR052C, strain pop2, stronger effect = lower value 0.996 | S. cerevisiae deletion strains, locus YOL006C, strain TOP1, stronger effect = lower value 0.928 | S. cerevisiae deletion strains, locus YOL012C, strain htz1 0.771 | S. cerevisiae deletion strains, locus YOL147C, strain pex11, stronger effect = lower value 0.982 | S. cerevisiae deletion strains, locus YOR001W, strain rrp6, stronger effect = lower value 0.979 | S. cerevisiae deletion strains, locus YOR061W, strain CKA2, stronger effect = lower value 0.959 | S. cerevisiae deletion strains, locus YOR069W, strain VPS5, stronger effect = lower value 0.994 | S. cerevisiae deletion strains, locus YOR070C, strain gyp1, stronger effect = lower value 0.972 | S. cerevisiae deletion strains, locus YOR080W, strain dia2, stronger effect = lower value 0.961 | S. cerevisiae deletion strains, locus YOR083W, strain WHI5, stronger effect = lower value 0.965 | S. cerevisiae deletion strains, locus YOR106W, strain vam3, stronger effect = lower value 0.956 | S. cerevisiae deletion strains, locus YOR136W, strain idh2, stronger effect = lower value 0.988 | S. cerevisiae deletion strains, locus YOR144C, strain elg1, stronger effect = lower value 0.987 | S. cerevisiae deletion strains, locus YOR184W, strain ser1, stronger effect = lower value 0.981 | S. cerevisiae deletion strains, locus YOR231W, strain MKK1, stronger effect = lower value 0.968 | S. cerevisiae deletion strains, locus YOR265W, strain rbl2, stronger effect = lower value 0.973 | S. cerevisiae deletion strains, locus YOR270C, strain vph1, stronger effect = lower value 0.927 | S. cerevisiae deletion strains, locus YOR290C, strain snf2, stronger effect = lower value 0.971 | S. cerevisiae deletion strains, locus YOR316C, strain cot1, stronger effect = lower value 0.978 | S. cerevisiae deletion strains, locus YPL051W, strain arl3, stronger effect = lower value 0.982 | S. cerevisiae deletion strains, locus YPL055C, strain LGE1, stronger effect = lower value 0.906 | S. cerevisiae deletion strains, locus YPL078C, strain atp4, stronger effect = lower value 0.971 | S. cerevisiae deletion strains, locus YPL106C, strain sse1, stronger effect = lower value 0.961 | S. cerevisiae deletion strains, locus YPL240C, strain hsp82, stronger effect = lower value 0.994 | S. cerevisiae deletion strains, locus YPL256C, strain CLN2, stronger effect = lower value 0.953 | S. cerevisiae deletion strains, locus YPR119W, strain clb2, stronger effect = lower value 0.986 | S. cerevisiae deletion strains, locus YPR141C, strain kar3, stronger effect = lower value 0.989 | S. cerevisiae deletion strains, locus YPR163C, strain tif3, stronger effect = lower value 0.996 | S. cerevisiae deletion strains, locus YPR167C, strain met16, stronger effect = lower value 0.994 | S. cerevisiae deletion strains, strain wtn01, stronger effect = lower value 1 | S. cerevisiae strains, strain wild type, stronger effect = lower value 0.982

Reference: PubChem BioAssay AID1159580 (chemical genetic matrix, 2015)
